Data on 26 compounds can be found in publication PMC4336329 (PLoS ONE, 2015).

In all, about 310,000 compounds went through this assay and about 14,000 (4.5%) showed an effect of 50% or more. Effects have a minus sign here. The sample as a whole holds a higher share of strong results than the screen did.
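Note: peak tail current of the secondary pulse compared with the same well before compound.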

For the experiment, the target named is human ether-à-go-go-related gene (hERG) potassium channel (human, UniProt Q12809). Put plainly: primary screen, population patch clamp on CHO cells stably expressing hERG; higher = less effect of the substance.
Sequence of human ether-à-go-go-related gene (hERG) potassium channel (Q12809 whole entry, looked up): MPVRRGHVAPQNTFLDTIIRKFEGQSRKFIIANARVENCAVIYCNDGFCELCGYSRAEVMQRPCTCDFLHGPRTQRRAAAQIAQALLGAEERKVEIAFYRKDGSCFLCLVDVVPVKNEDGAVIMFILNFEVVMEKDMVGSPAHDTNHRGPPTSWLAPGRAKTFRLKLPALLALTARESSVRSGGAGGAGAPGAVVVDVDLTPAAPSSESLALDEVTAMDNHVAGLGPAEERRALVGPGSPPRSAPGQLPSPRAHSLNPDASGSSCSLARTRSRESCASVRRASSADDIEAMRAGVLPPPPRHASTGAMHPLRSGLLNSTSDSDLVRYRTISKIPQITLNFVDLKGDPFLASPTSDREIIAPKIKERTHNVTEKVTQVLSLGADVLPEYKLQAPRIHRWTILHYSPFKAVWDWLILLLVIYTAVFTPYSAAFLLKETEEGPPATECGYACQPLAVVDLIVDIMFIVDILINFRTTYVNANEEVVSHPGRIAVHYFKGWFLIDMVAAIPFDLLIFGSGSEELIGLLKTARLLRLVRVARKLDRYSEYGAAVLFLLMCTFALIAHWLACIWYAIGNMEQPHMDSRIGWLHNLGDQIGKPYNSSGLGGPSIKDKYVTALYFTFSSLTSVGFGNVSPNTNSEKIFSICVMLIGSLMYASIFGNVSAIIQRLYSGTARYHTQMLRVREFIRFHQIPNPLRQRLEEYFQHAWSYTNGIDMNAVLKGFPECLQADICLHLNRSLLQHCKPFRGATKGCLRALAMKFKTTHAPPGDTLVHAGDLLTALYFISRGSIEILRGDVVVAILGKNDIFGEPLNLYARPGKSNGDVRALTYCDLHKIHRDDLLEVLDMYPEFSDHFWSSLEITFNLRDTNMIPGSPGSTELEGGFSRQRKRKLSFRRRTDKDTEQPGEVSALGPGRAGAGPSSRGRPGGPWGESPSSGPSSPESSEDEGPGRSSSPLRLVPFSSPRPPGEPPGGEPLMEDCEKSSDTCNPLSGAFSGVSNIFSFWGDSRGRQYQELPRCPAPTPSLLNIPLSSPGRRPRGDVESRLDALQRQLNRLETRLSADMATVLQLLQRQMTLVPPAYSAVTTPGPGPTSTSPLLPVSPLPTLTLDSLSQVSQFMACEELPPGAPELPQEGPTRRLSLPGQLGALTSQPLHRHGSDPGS
Take `CN(C)CCN(C(=O)c1ccc(N2C(=O)CCC2=O)cc1)c1nc2cc3c(cc2s1)OCO3.Cl`: the “hERG current change (%, negative = inhibition) at 10uM” value worked out at 0.227%. Then `CCCC1=Nc2cc(C(=O)NCCN3CCCC3)ccc2Sc2ccccc21`, with -21.2%. With `O=C(NC(NC(=O)c1c(F)cccc1F)c1ccc([N+](=O)[O-])cc1)c1c(F)cccc1F`, the “hERG current change (%, negative = inhibition) at 10uM” value was -43.8%. Then `Cn1c(C(=O)NCCN2CCOCC2)cc2c(=O)n3ccccc3nc21`, with 10%. In the case of `O=C(COC(=O)c1cccc(S(=O)(=O)N2CCOCC2)c1)Nc1ccc(Cl)cn1`, the “hERG current change (%, negative = inhibition) at 10uM” value is on record as -61.1%. For `CC(NC(=O)C(=O)N1CCCCC1)C(c1cccs1)N1CCN(c2ccccc2F)CC1` (centres unmarked), the “hERG current change (%, negative = inhibition) at 10uM” value is 1.73%. Then `COc1ccc(NC(=O)C2CCN(S(=O)(=O)c3c(C)noc3/C=C/N(C)C)CC2)cc1`, with -15.3%; and `O=C(c1cccc(Cl)c1)C1CCCN(C(=O)c2ccc3c(c2)OCO3)C1` (centres unmarked), with -34.1%; and `CN(C)S(=O)(=O)c1ccc(Cl)c(NC(=O)CN2CCN(Cc3ccc4c(c3)OCO4)CC2)c1`, with -64.6%. For the compound `COc1ccc(COC(=O)c2cc([N+](=O)[O-])ccc2N2CCOCC2)cc1F`, the “hERG current change (%, negative = inhibition) at 10uM” value is on record as -62.5%. Consider `Cc1[nH]nc2c1C1(CCC3(CC1)OCCO3)C(C#N)=C(N)O2`, for which the “hERG current change (%, negative = inhibition) at 10uM” value is -0.214%. As to `CCC(C)(CC(=O)Nc1nccs1)c1ccccc1` (centres unmarked), the “hERG current change (%, negative = inhibition) at 10uM” value was 7.66%. With `CCN(CC)CCn1c2c(c(SCC(=O)Nc3nc4ccccc4s3)nc1=O)CCC2`, the “hERG current change (%, negative = inhibition) at 10uM” value is -58.3%. For `CN1CCN(c2ccc(Cl)cc2NC(=O)/C=C/c2ccc(F)cc2)CC1`, the “hERG current change (%, negative = inhibition) at 10uM” value was -75.6%. The figure for `COc1ccc(CC(C)N2CCN(c3cccc(C(F)(F)F)c3)CC2)cc1OC` (centres unmarked) is -65.9%; for `CC(C)(Oc1ccc(Cl)cc1)C(=O)NCC(c1cccs1)N1CCOCC1` (centres unmarked) it is -5.84%. Consider `CCN1CCN(CCNC(=O)c2ccc3c(c2)N(Cc2ccc(F)cc2)C(=O)/C(=C/c2ccccc2)S3)CC1`, for which the “hERG current change (%, negative = inhibition) at 10uM” value is on record as -42.7%.

Take `NC(=O)CSc1nnc(NC(=O)c2cccc(S(=O)(=O)N3CCCCC3)c2)s1`: the “hERG current change (%, negative = inhibition) at 10uM” value is given as 25.3%. Then `CN(Cc1nccn1C)C(=O)C1CCC(=O)N(Cc2cccc(C(F)(F)F)c2)C1` (centres unmarked), with -9.93%; and `CCCN1CCC(=O)N([C@H](CSc2ccc(Br)cc2)Cc2ccccc2)CC1`, with -71.2%; and `Cc1cccc(C)c1OCC(O)CN1CCN(c2ccccn2)CC1` (centres unmarked), with -35.5%. Consider `CCN(CC)C(=O)c1[nH]cnc1C(=O)Nc1ccon1`, for which the “hERG current change (%, negative = inhibition) at 10uM” value is on record as 0.396%. Consider `C[C@H]1COc2c(N3CCN(C)CC3)c(F)cc3c(=O)c(C(=O)O)cn1c23`, for which the “hERG current change (%, negative = inhibition) at 10uM” value was 11.2%. Then `Cc1cc(C(=O)Nc2nc3ccc(Cl)cc3s2)nn1C`, with 5.89%. For `O=C(O)C1C2C=CC(C2)C1C(=O)N1CCN(C/C=C/c2ccccc2)CC1` (centres unmarked), the “hERG current change (%, negative = inhibition) at 10uM” value is 17.1%. Then `CCc1ccc(CNC(=O)C2Cc3cc(S(=O)(=O)N4CCCC4)ccc3N2C(C)=O)cc1` (centres unmarked), with -25.9%.
